Among the data in PubChem BioAssay (NCATS) are Potency and activity change, negative = inhibition values, retold here.

Inconclusive results are not listed. Entries that show only a call come without a potency. Activity calls are given as the source filed them. Calls follow the shape of the dose curve; as a rule, active = well fitted curve in the direction sought with a large enough effect; inconclusive = small, poorly fitted or top-dose-only effect, or another doubt; inactive = no such curve, though single readings can be large; an effect the other way counts as inactive or inconclusive.

In one assay the test system is Zika virus NS2B-NS3 protease. The experiment in a line: Primary screen GU AMC qHTS for Zika virus inhibitors (AID 1347154). Also: nearly all actives have a fitted effect of over 70% in size. Also: potency is read from the fitted curve at half-maximal effect. The settings on record: Zika NS2B-NS3 unlinked protease, AMC fluorogenic substrate; series mostly up to 54.1 µM. In outline:
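Unlinked Zika NS2B hydrophilic domain/NS3 protease domain noncovalent complex (25 nM final) in 10 mM Tris-HCl pH 8.0, 0.01% Tween 20, with AMC peptide substrate. Fluorescence (ex 340, em 450 nm) change over 15 min, room temperature; percent inhibition fitted to 4-parameter Hill equation.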
(Quantitative high-throughput screening tests each substance at several concentrations.)
As to `NC(=O)Nc1sc(-c2ccc(F)cc2)cc1C(N)=O`, the Potency entry was “inactive”.

On to `Cc1nc(NC(=O)N2CCC[C@@H]2C(N)=O)sc1-c1ccnc(C(C)(C)C(F)(F)F)c1`, for which the Potency result was “inactive”.

With `CC(=O)NC(CS)C(=O)O` (centres undefined), the Potency result is “inactive”.

As to `CCN(C(=O)c1c(O)c2c(Cl)cccc2n(C)c1=O)c1ccccc1`, the Potency result was “inactive”.

On to `O=C(C=Cc1ccc(CN(CCO)CCc2c[nH]c3ccccc23)cc1)NO`, for which the Potency result is “inactive”.

`NC(=O)c1cccc(-c2cccc(OC(=O)NC3CCCCC3)c2)c1`: the Potency result was “inactive”.

`O=c1c(O)c(-c2ccc(O)c(O)c2)oc2cc(O)ccc12`: the Potency is 17.1 µM (active).

On to `CCC(C=C[C@@H]1OC(=O)C=C[C@H]1C)=C[C@H](C)CC=CC(C)=C[C@@H](C)C(=O)[C@@H](C)[C@H](O)[C@@H](C)CC(C)=CC(=O)O`, for which the activity change, negative = inhibition is 23.8% [at 2.16 µM] (inactive).

`NC(=O)c1ncn([C@@H]2O[C@H](CO)[C@@H](O)[C@@H]2O)c1N`: the Potency result was “inactive”.

In the case of `CN1C(C(=O)Nc2ccccn2)=C(O)c2sc(Cl)cc2S1(=O)=O`, the Potency result was “inactive”.

As for `CON=C(C(=O)N[C@@H]1C(=O)N2C(C(=O)O)=C(CSC(=O)c3ccco3)CS[C@H]12)c1csc(N)n1`, the Potency entry is “inactive”.

As to `CC(=CC(=O)Nc1ccccc1C(=O)O)c1ccc2ccccc2c1`, the Potency result was “inactive”.

With `CCNC(=O)Nc1ccc(-c2nc3c(c(N4CCOC[C@H]4C)n2)CCN(C2COC2)C3)cc1`, the Potency result was “inactive”.

For `CC[C@H](CC[C@@H](C)[C@H]1CC[C@H]2[C@@H]3CC=C4C[C@@H](O)CC[C@]4(C)[C@@H]3CC[C@]12C)C(C)C`, the Potency entry was “inactive”.

As to `CCCCCN=C(N)NN=Cc1c[nH]c2ccc(OC)cc12`, the Potency result is “inactive”.

Take `CC(C)C[C@H](NC(=O)[C@@H](NC(=O)c1cccc(-c2ccccc2)n1)[C@@H](C)O)B(O)O`: the Potency result was “inactive”.

The test system of another assay is Zika virus NS2B-NS3 protease (unlinked complex). The experiment in a line: Primary screen GU Rhodamine qHTS for Zika virus inhibitors: Unlinked NS2B-NS3 protease assay (AID 1347159). Also: nearly all actives have a fitted effect of over 60% in size. The settings on record: Recombinant ZIKV NS2B-NS3 protease, Rhodamine110 substrate fluorescence; series mostly up to 107 µM. In outline:
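Compounds, tested up to 114 microM, were incubated for 15 minutes with 25 nM unlinked NS2B-NS3 protease at pH 8.0. Cleavage of 1.5 microM Rhodamine110 substrate was then followed by fluorescence for 15 minutes.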
As to `CCCCOc1ccc(C(=O)Nc2ccc(F)cc2F)cc1`, the Potency result was “inactive”.

As for `COc1ccc(S(=O)(=O)Nc2cccnc2Nc2ccc(O)cc2)cc1`, the Potency result is “inactive”.

On to `CC(C)C[C@H](NC(=O)[C@@H](NC(=O)c1cccc(-c2ccccc2)n1)[C@@H](C)O)B(O)O`, for which the Potency result is “inactive”.
